# Measurements as given in PubChem BioAssay (Tox21).
# Several values for one entry are separate records, joined by “and”; a condition that tells them apart may be missing. Equal values may be shown once. Inconclusive results are not listed. A call without a number means that no potency is given here. Where a structure was tested more than once in an assay, its records may differ in their call. Activity calls are given as the source filed them. Unless noted, calls come from the whole dose curve.
# Key:
# [1] = Nuclear factor erythroid 2-related factor 2/antioxidant responsive element (Nrf2/ARE) small molecule agonists: qHTS cell viability counter screen in human keratinocytes (AID 1919968; active = well fitted curve in the direction sought with a large enough effect in the repeat runs; an effect the other way counts as inactive or inconclusive; note: nearly all actives have a fitted effect of over 55% in size; note: potency is the fitted concentration of half-maximal effect)
# Summary of the method: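 After a 5 h attachment period, ARE-reporter keratinocytes were dosed with compounds in DMSO and then cultured 23 h at 37 C. Cell viability came from CellTiter-Fluor signal read after a further 1 h.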
# [2] = target: Gonadotropin-releasing hormone receptor (Homo sapiens) (UniProt P30968); assay: Human gonadotropin-releasing hormone receptor (GnRHR) small molecule agonists, calcium flux assay in GnRHR-HEK293 cells (AID 1920063); note: nearly all actives have a fitted effect of over 35% in size
# Sequence of Gonadotropin-releasing hormone receptor (Homo sapiens) (P30968 whole entry, looked up): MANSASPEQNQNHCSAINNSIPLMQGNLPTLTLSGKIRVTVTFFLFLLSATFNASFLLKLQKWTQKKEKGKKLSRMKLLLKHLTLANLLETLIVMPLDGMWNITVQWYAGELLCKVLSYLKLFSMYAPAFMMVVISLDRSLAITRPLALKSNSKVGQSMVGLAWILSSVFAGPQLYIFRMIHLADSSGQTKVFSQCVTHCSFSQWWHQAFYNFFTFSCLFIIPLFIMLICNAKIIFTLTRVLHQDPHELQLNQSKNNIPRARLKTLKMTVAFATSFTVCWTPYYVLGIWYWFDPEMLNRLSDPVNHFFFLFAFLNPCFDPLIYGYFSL
# Summary of the method: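 We seeded human GnRHR-expressing HEK293 cells for 18 hours, loaded them with calcium dye for an hour at 37 C, added test compounds, and recorded fluorescence intensity kinetically for three minutes.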
# [3] = target: KiSS-1 receptor (Homo sapiens) (UniProt Q969F8); assay: Human kisspeptin (KISS1R) small molecule agonists, calcium flux assay in KISS1R-HEK293 cells (AID 1920064; active = well fitted curve in the direction sought with a large enough effect in the repeat runs; an effect the other way counts as inactive or inconclusive)
# Sequence of KiSS-1 receptor (Homo sapiens) (Q969F8 whole entry, looked up): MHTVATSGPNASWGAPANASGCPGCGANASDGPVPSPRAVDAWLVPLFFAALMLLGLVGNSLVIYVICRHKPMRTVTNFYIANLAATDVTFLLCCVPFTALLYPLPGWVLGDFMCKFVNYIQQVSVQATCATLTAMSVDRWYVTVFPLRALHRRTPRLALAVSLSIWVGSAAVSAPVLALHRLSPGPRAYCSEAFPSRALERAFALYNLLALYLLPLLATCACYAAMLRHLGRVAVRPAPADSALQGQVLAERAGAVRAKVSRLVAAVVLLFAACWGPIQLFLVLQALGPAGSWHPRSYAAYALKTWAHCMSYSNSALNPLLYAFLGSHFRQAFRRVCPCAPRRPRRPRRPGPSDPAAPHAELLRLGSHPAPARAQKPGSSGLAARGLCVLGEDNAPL
# Summary of the method: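 Kinetic calcium assay, 1 s sampling over 3 min at Ex/Em 480/540, in HEK293 cells engineered with human KISS1R; compounds delivered in DMSO after 1 h dye loading.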
# [4] = G protein-coupled receptor (GPCR) small molecule agonists, calcium flux assay: HEK293 wild type cell line counter screen (AID 1920065)
# Summary of the method: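 Calcium-sensitive dye, loaded 1 h at 37 C into cells cultured 18 h, reports compound-evoked calcium release as fluorescence (Ex/Em 480/540), measured over 3 min. Agonist mode; 15-point titrations, triplicate.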
# [5] = p53 small molecule agonists, cell-based qHTS assay with human liver microsomes (AID 1963577)
# Summary of the method: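 Cells carrying a p53-responsive bla reporter were rested 5 h (37 C, 5% CO2) before compound transfer. Human liver microsomes plus NADPH, 0.5 mg/mL final apiece, supplied metabolism during the 16 h 37 C exposure.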
# [6] = p53 small molecule agonists, cell-based qHTS assay with rat liver microsomes (AID 1963578)
# Summary of the method: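 Fluorescence from a beta-lactamase reporter under a p53 response element was measured after cells had been incubated 16 h at 37 C with test compound and rat liver microsomes plus NADPH (0.5 mg/mL final each).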
# [7] = p53 small molecule agonists, cell-based qHTS assay with human liver microsomes: qHTS cell viability counter screen (AID 1963579); note: nearly all actives have a fitted effect of over 45% in size; note: potency is the fitted concentration of half-maximal effect
# Summary of the method: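 Seed p53RE-bla cells at 4,000 per well; incubate 5 h at 37 C; add compound, human liver microsomes and NADPH; incubate 16 h at 37 C; add CellTiter-Glo; after 30 min at room temperature, read luminescence.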
# [8] = p53 small molecule agonists, cell-based qHTS assay with rat liver microsomes: qHTS cell viability counter screen (AID 1963580); note: nearly all actives have a fitted effect of over 45% in size
# Summary of the method: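 HCT-116 p53RE-bla, 4,000 cells/well, 5 h pre-incubation; cpd + rat liver microsomes 0.5 mg/mL + NADPH 0.5 mg/mL (final); 16 h, 37 C; CellTiter-Glo, 30 min RT; luminescence.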
# [9] = p53 small molecule agonists, cell-based qHTS assay: qHTS cell viability counter screen (AID 1963581); note: nearly all actives have a fitted effect of over 45% in size; note: potency is the fitted concentration of half-maximal effect
# Summary of the method: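 Following 5 h attachment, HCT-116 p53RE-bla cells took up compound for 16 h at 37 C; the reporter was read with B/G FRET substrate (2 h RT), and viability then via CellTiter-Glo ATP luminescence.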
# [10] = cAMP Responsive Elements (CRE) small molecule agonists, cell-based qHTS assay (AID 1963590)
# Summary of the method: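 A CRE-responsive beta-lactamase reporter in HEK 293T cells was used. Treatment ran 3 h at 37 C; detection used LiveBLAzer B/G FRET substrate for 2 h at room temperature.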
# [11] = cAMP Responsive Elements (CRE) small molecule antagonists, cell-based qHTS assay (AID 1963591; active = well fitted inhibition curve with a large enough effect in the signal ratio in the repeat runs, not every such curve was filed as active; the % refers to the signal ratio)
# Summary of the method: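 HEK293T cells carrying a CRE-driven beta-lactamase reporter receive compound and NKH477 (0.25 uM final) for 3 h. Fluorescence from LiveBLAzer B/G FRET substrate is read after 2 h at room temperature.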
# [12] = target: Beta-2 adrenergic receptor (Homo sapiens) (UniProt P07550); assay: Adrenergic beta2 receptor (ADRB2) small molecule agonists, cell-based qHTS assay (AID 1963593);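 note: CHO cells stably overexpressing human ADRB2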
# Sequence of Beta-2 adrenergic receptor (Homo sapiens) (P07550 whole entry, looked up): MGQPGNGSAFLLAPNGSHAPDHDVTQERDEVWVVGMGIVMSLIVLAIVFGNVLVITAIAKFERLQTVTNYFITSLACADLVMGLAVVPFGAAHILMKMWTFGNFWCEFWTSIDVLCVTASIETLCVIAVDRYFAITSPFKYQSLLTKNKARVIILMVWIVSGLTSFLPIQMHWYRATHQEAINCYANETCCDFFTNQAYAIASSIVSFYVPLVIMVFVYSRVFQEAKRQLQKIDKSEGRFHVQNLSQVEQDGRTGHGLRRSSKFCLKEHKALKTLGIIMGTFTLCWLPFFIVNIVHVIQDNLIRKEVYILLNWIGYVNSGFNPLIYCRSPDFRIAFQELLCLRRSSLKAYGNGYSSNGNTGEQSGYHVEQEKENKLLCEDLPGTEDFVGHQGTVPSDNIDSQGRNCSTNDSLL
# Summary of the method: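 CHO cells stably over-expressing ADRB2 were plated overnight at 37C, then dosed with compounds plus a stimulation mix containing 100uM IBMX and 25uM Ro-20-1724 for 0.5hr at room temperature. cAMP was measured by HTRF competition, 1hr.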
# [13] = target: D(2) dopamine receptor (Homo sapiens) (UniProt P14416); assay: Dopamine D2 receptor (DRD2) small molecule antagonists, cell-based qHTS assay (AID 1963595; active = well fitted inhibition curve with a large enough effect in the signal ratio in the repeat runs, with a control signal flat; the % refers to the signal ratio)
# Sequence of D(2) dopamine receptor (Homo sapiens) (P14416 whole entry, looked up): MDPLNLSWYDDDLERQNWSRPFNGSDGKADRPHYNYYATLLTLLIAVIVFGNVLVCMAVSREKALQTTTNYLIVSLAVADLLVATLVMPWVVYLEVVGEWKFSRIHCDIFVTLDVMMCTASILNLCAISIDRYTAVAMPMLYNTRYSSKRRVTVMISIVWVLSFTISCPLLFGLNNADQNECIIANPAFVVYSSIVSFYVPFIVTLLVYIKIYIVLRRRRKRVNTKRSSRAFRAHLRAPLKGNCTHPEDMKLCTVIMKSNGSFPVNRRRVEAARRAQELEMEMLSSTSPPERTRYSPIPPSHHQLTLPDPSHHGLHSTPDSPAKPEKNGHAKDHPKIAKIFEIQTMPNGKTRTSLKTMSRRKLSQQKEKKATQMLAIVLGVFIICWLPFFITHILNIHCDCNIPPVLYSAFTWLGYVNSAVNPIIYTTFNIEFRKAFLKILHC
# Summary of the method: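 Readout: HTRF cAMP, cAMP-d2 competing with cellular cAMP for anti-cAMP cryptate, read after 1 h. Cells: DRD2-HEK293. Conditions: 0.1 mM Ro20-1724, 12 nM quinpirole, 200 nM NKH477, 30 min RT.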
# [14] = target: 5-hydroxytryptamine receptor 2A (Homo sapiens) (UniProt P28223); assay: 5-hydroxytryptamine receptor 2A (HTR2A) small molecule antagonists, cell-based qHTS assay (AID 1963586); note: nearly all actives have a fitted effect of over 45% in size; note: potency is the fitted concentration of half-maximal effect
# Sequence of 5-hydroxytryptamine receptor 2A (Homo sapiens) (P28223 whole entry, looked up): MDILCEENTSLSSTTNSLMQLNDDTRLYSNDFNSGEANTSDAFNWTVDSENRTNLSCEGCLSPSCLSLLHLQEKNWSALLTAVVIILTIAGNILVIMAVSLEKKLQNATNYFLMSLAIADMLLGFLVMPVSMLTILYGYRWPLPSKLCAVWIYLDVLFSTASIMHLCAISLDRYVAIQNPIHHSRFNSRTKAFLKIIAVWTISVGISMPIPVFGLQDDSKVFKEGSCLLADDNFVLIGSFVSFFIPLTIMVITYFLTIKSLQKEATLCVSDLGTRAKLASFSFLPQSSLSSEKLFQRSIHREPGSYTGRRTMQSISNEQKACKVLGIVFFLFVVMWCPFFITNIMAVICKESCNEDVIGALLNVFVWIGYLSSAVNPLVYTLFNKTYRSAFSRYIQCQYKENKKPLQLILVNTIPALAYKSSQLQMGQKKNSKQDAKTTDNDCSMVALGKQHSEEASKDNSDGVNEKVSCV
# Summary of the method: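 Antagonist-mode intracellular calcium assay: DOI (4 nM) added after 5 min compound pre-incubation at room temperature to dye-loaded HTR2A-CHO cells. Fluorescence followed for 3 min, sampled every second.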
# [15] = target: 5-hydroxytryptamine receptor 2A (Homo sapiens) (UniProt P28223); assay: 5-hydroxytryptamine receptor 2A (HTR2A) small molecule agonists, cell-based qHTS assay (AID 1963587); note: nearly all actives have a fitted effect of over 30% in size; note: potency is the fitted concentration of half-maximal effect
# Summary of the method: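 Kinetic calcium-flux fluorescence (2 min, 1 sec intervals) after compound addition in agonist mode. HTR2A-CHO cells were cultured 18 h, then dye-loaded 1 h at 37 C.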
# [16] = target: Muscarinic acetylcholine receptor M1 (Homo sapiens) (UniProt P11229); assay: Cholinergic receptor muscarinic 1 (CHRM1) small molecule antagonists, cell-based qHTS assay (AID 1963588); note: nearly all actives have a fitted effect of over 40% in size
# Sequence of Muscarinic acetylcholine receptor M1 (Homo sapiens) (P11229 whole entry, looked up): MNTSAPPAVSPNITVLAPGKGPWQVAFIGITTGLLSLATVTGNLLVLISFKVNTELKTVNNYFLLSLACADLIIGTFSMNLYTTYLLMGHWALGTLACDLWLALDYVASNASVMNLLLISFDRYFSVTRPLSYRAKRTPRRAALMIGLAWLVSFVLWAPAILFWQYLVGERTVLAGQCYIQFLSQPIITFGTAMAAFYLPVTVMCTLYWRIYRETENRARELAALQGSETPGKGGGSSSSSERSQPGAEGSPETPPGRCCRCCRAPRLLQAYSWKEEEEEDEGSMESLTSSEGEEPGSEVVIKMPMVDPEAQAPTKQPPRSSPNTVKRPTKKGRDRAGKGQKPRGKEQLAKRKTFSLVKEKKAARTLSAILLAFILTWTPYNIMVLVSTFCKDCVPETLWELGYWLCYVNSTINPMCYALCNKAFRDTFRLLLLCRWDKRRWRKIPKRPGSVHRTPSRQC
# Summary of the method: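 CHRM1-CHO calcium-flux assay, antagonist mode. Cells were seeded 18 h, dye-loaded 1 h at 37 C and given compound for 5 min at RT, then acetylcholine was added at 50nM. FDSS fluorescence was read 3 min; 15 concentrations, three runs.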
# [17] = target: Muscarinic acetylcholine receptor M1 (Homo sapiens) (UniProt P11229); assay: Cholinergic receptor muscarinic 1 (CHRM1) small molecule agonists, cell-based qHTS assay (AID 1963589); note: nearly all actives have a fitted effect of over 35% in size
# Summary of the method: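 Measures agonist-induced intracellular calcium rise. Stable human CHRM1 CHO line, 1 h dye load at 37 C, compounds from DMSO, kinetic fluorescence read.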
# [18] = target: Beta-2 adrenergic receptor (Homo sapiens) (UniProt P07550); assay: Adrenergic beta2 receptor (ADRB2) small molecule antagonists, cell-based qHTS assay (AID 1963592); note: nearly all actives have a fitted effect of over 50% in size; note: potency is the fitted concentration of half-maximal effect
# Summary of the method: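 Cells (CHO, stable ADRB2 overexpression) incubated 18-20hr at 37C; compounds added from DMSO; agonist mix (1nM isoproterenol, 100uM IBMX, 25uM Ro-20-1724) added; 0.5hr RT; d2-cAMP and anti-cAMP-cryptate added; 1hr RT; 665/615 nm read.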
# [19] = target: D(2) dopamine receptor (Homo sapiens) (UniProt P14416); assay: Dopamine D2 receptor (DRD2) small molecule agonists, cell-based qHTS assay (AID 1963594); note: nearly all actives have a fitted effect of over 35% in size
# Summary of the method: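 cAMP accumulation in DRD2-HEK293 cells measured by HTRF after 1 h detection; compounds added 10 min before NKH477 (200nM […]) forskolin-analogue stimulation, 30 min at room temperature, with Ro20-1724 present at 0.1 mM final.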
# [20] = p53 small molecule agonists, cell-based qHTS assay (AID 1963582; active = well fitted activation curve with a large enough effect in the signal ratio in the repeat runs, not every such curve was filed as active; the % refers to the signal ratio)
# Summary of the method: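 In this cell-based concentration-response screen, a p53 response element drives beta-lactamase; cells received DMSO-borne compounds after 5 h culture and were incubated a further 16 h before FRET substrate development.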
SMILES,Potency [1],Potency [2],Potency [3],Potency [4],Potency [5],Potency [6],Potency [7],Potency [8],Potency [9],Potency [10],Potency [11],Potency [12],Potency [13],Potency [14],Potency [15],Potency [16],Potency [17],Potency [18],Potency [19],Potency [20]
CC/C(=C(/CC)c1ccc(O)cc1)c1ccc(O)cc1,42.9 µM (active) and 61.1 µM (active),inactive,inactive,inactive,inactive,inactive,inactive,inactive,inactive,inactive,inactive,inactive,inactive,–,–,–,–,–,–,–
COC(/C=C(\C)CCC=C(C)C)OC,inactive,inactive,inactive,inactive,–,inactive,inactive,inactive,inactive,inactive,inactive,inactive,inactive,inactive,inactive,inactive,inactive,inactive,inactive,–
C=C(C)[C@H]1CC=C(C)C(=O)C1,inactive,inactive,inactive,inactive,–,–,inactive,inactive,inactive,inactive,inactive,–,inactive,inactive,inactive,inactive,inactive,inactive,inactive,–
CC1=CC(=O)NS(=O)(=O)O1,inactive,–,inactive,inactive,–,–,inactive,inactive,23 µM (active) and inactive,inactive,–,inactive,inactive,inactive,inactive,inactive,inactive,inactive,inactive,–
CCOC(=O)c1ccc(N)cc1,inactive,inactive,inactive,–,inactive,inactive,–,inactive,inactive,inactive,inactive,inactive,inactive,–,–,–,–,inactive,–,inactive
CCC(=O)O[C@H]1[C@H](O[C@@H]2[C@@H](C)[C@H](O[C@H]3C[C@@](C)(OC)[C@@H](O)[C@H](C)O3)[C@@H](C)C(=O)O[C@H](CC)[C@@](C)(O)[C@H](O)[C@@H](C)C(=O)[C@H](C)C[C@@]2(C)O)O[C@H](C)C[C@@H]1N(C)C,inactive,inactive,inactive,–,–,–,inactive,inactive,inactive,inactive,inactive,inactive,inactive,–,–,–,–,inactive,inactive,–
COc1ccc(CCN2CCC(Nc3nc4ccccc4n3Cc3ccc(F)cc3)CC2)cc1,11.1 µM (active) and 23.7 µM (active),–,inactive,inactive,inactive,inactive,14.8 µM (active) and inactive,–,13.2 µM (active),–,–,–,–,–,–,–,–,55.7 µM (active) and inactive,inactive,inactive
C(/C=C/C=C/Nc1ccccc1)=Nc1ccccc1,inactive,inactive,inactive,–,inactive,–,inactive,inactive,–,inactive,inactive,–,inactive,inactive,inactive,inactive,inactive,inactive,inactive,inactive
CC1(C)[C@@H]2CC[C@]3(C2)[C@@H]1C(=O)CCC3(C)C,inactive,–,inactive,inactive,inactive,inactive,inactive,inactive,inactive,inactive,inactive,–,inactive,–,inactive,inactive,inactive,inactive,inactive,inactive
Oc1ccc2cc(SSc3ccc4cc(O)ccc4c3)ccc2c1,inactive,–,inactive,inactive,–,–,inactive,–,inactive,–,inactive,–,inactive,–,inactive,inactive,inactive,–,inactive,–
CO[Si](CCCNCCNCCN)(OC)OC,inactive,inactive,inactive,–,inactive,inactive,inactive,inactive,inactive,inactive,inactive,–,inactive,inactive,inactive,inactive,inactive,inactive,inactive,inactive
CC(C)(C)OC(=O)c1cccc(N)c1,inactive,–,inactive,inactive,inactive,–,inactive,inactive,inactive,inactive,inactive,inactive,inactive,–,inactive,inactive,inactive,inactive,inactive,inactive
C=C(C)C(=O)OCCC(C)OC(=O)C(=C)C (centres undefined),–,inactive,inactive,inactive,inactive,inactive,inactive,inactive,inactive,inactive,inactive,inactive,–,inactive,inactive,inactive,inactive,inactive,inactive,inactive
CN(C)CCCNCCCN(C)C,inactive,–,inactive,inactive,inactive,inactive,inactive,inactive,inactive,inactive,inactive,inactive,inactive,inactive,inactive,inactive,inactive,inactive,inactive,inactive
O=C(Oc1ccccc1)c1ccc(O)cc1,inactive,–,inactive,inactive,inactive,–,inactive,inactive,–,inactive,inactive,–,inactive,26.7 µM (active) and 13.3 µM (active),inactive,inactive,inactive,inactive,inactive,inactive
O[C@@H]([C@H](O)[C@H](O)CBr)[C@H](O)CBr,inactive,inactive,inactive,–,inactive,inactive,inactive,inactive,inactive,inactive,inactive,inactive,inactive,inactive,inactive,inactive,inactive,inactive,–,inactive
O=P(OC(CCl)CCl)(OC(CCl)CCl)OC(CCl)CCl,inactive,inactive,–,inactive,–,inactive,inactive,inactive,inactive,inactive,inactive,–,inactive,inactive,43.4 µM (active) and 2.19 µM (active),inactive,inactive,inactive,inactive,inactive
